About 2,500 (4.4%) of roughly 57,000 sequences were called active. Rule as the data show it: active = GI50 up to about 1.1 µM and inactive = higher. The list is a sample of the results. Measured potencies and affinities stand elsewhere.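 Assay format: 96-well plates, 48-hour exposure. At the GI50, growth is halved.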

For the experiment, the system named is OVCAR-5. The experiment in a line: NCI tumour cell line growth inhibition, 48 h.
Consider “mu-(1,7-nanodiamine-N,N')bis-(cis-aminedichloroplatimum (II)), CHEMBL2146215”, for which the GI50 is more than 100 µM.

Consider CISPLATIN, CHEMBL11359, for which the GI50 turned out to be 4.51 µM.

Take “[Bis(aminomethyl)pentamethylenesilane]dichloropaltinum(II), CHEMBL2146202”: the GI50 worked out at 3.38 µM.

For the substance “[Bis(aminomethyl)ethylmethylsilane]tetrachloroplatinum(IV), CHEMBL2146192”, the GI50 was 6.49 µM.

Regarding “[Bis(aminomethyl)pentamethylenesilane]tetrachloropaltinum(IV), CHEMBL2146204”, the GI50 was determined as 6.27 µM.

Take “cis-Bis[[(trimethylsilyl)methyl]amino]tetrachloroplatinum(IV), CHEMBL2146191”: the GI50 came to 30.3 µM.

Substance “[Bis(aminomethyl)dimethylsilane]tetrachloroplatinum(IV), CHEMBL2146190” yielded a GI50 of 7.29 µM.

Substance “[Bis(aminomethyl)dimethylsilane]dichloroplatinum (II), CHEMBL2146201” returned a GI50 of 30.5 µM.

The substance “[Bis(aminomethyl)tetramethylenesilane]dichloropaltinum(II), CHEMBL2146205” came in with a GI50 of 7.55 µM.

Substance “[Bis(aminomethyl)tetramethylenesilane]tetrachloropaltinum(IV), CHEMBL2146189” yielded a GI50 of 4.22 µM.
